# Experimental data: PubChem BioAssay (NCATS)
# Where “and” joins values, the source holds several entries; their conditions need not be identical. Identical values can stand only once. Results filed as inconclusive are left out. A call without a number means that no potency is given here. A number with no mark means an inactive call. Calls of active or inactive are those of the source. The call rests on the fitted dose curve; in most records, active means well fitted curve in the direction sought with a large enough effect; inconclusive means small, poorly fitted or top-dose-only effect, or another doubt; inactive means no such curve, though single readings can be large; an effect the other way counts as inactive or inconclusive. *1 amine or outer side, *2 acyl side, *3 side chain or, on linkers, in order; H or OH if unused. Where a SMILES comes first, the peptide text is derived from it. Bridges are numbered along the chain shown (N, C = ends). X6 = O=C(CCC[*:2])[*:1]
# Legend:
# [1] = Primary qHTS for inhibitors of nuclear receptor binding SET domain protein 2 (NSD2) in an isogenic RCH-ACV NSD2 p.E1099K mutant (9B) (AID 1645876)
# [2] = Primary qHTS for inhibitors of nuclear receptor binding SET domain protein 2 (NSD2) in an RCH-ACV wild type WT cells (2C) (AID 1645877)
# Further: nearly all actives have a fitted effect of over 70% in size.
# Potency means the concentration at half of the fitted maximal effect.
smiles,measurement,setting,value
COc1ccc(C(=O)O[C@H]2CC(C)=CC[C@@]3(C)[C@@H](OC(C)=O)C[C@@](O)(C(C)C)[C@H]23)cc1,Potency,[1],inactive
same,Potency,[2],inactive
N#CC1C(=O)Nc2scc(-c3ccc(-c4ccccc4O)cc3)c2C1=O (stereo not given),Potency,[1],inactive
same,Potency,[2],inactive
CN[C@@H]1[C@@H](O)[C@@H](O[C@@H]2[C@@H](O)[C@H](O[C@H]3O[C@H](CN)[C@@H](O)[C@H](O)[C@H]3O)[C@@H](N)C[C@H]2NC(=O)[C@@H](O)CN)OC[C@]1(C)O,Potency,[1],inactive
same,Potency,[2],inactive
Cc1cc(O)cc(Oc2cc(C)c(C(=O)O)c(O)c2)c1,Potency,[1],inactive
same,Potency,[2],inactive
C[C@@H]1O[C@@H](OC[C@H]2O[C@@H](OCC3CCC4CC3C4(C)C)[C@H](O)[C@@H](O)[C@@H]2O)[C@H](O)[C@H](O)[C@H]1O (stereo not given in full),Potency,[1],inactive
same,Potency,[2],inactive
COC(=O)C1(Cc2ccc(O)cc2)OC(=O)C(OC)=C1c1ccc(O)cc1 (stereo not given),Potency,[1],inactive
same,Potency,[2],inactive
CC[C@H](C)[C@@H]1NC(=O)[C@H](Cc2ccc(OC)cc2)NC(=O)CCCSC[C@@H](C(=O)N2CCC[C@H]2C(=O)N[C@@H](CC(C)C)C(=O)NCC(N)=O)NC(=O)[C@H](CC(N)=O)NC(=O)[C@H](CCC(N)=O)NC1=O (Y(Me)IQNCPLG-NH2; linker N-5 via X6),Potency,[1],inactive
same,Potency,[2],inactive
C/C=C1\[C@H](O[C@@H]2O[C@H](CO)[C@@H](O)[C@H](O)[C@H]2O)OC=C(C(=O)OC)[C@H]1CC(=O)OC,Potency,[1],inactive
same,Potency,[2],inactive
COc1cc(N2CCC(N(C)C)CC2)ccc1Nc1ncc(Cl)c(Nc2ccccc2P(C)(C)=O)n1,Potency,[1],2.3 µM (active) and 2.63 µM (active)
same,Potency,[2],3.25 µM (active) and 3.32 µM (active)
C=C1C2=CC(O)C(C)C1(C)CC/C(C)=C/CCC1(C)OC1C2=O (stereo not given),Potency,[1],inactive
same,Potency,[2],inactive
CC1=C(CC(=O)O)c2cc(F)ccc2C1=Cc1ccc(S(C)(=O)=O)cc1,Potency,[1],inactive
same,Potency,[2],inactive
COc1ccc2c(c1)OC[C@]1(O)c3cc4c(cc3O[C@H]21)OCO4,Potency,[1],inactive
same,Potency,[2],inactive
NC(=O)[C@H]1CCCCc2c1[nH]c1ccc(Cl)cc21,Potency,[1],inactive
same,Potency,[2],inactive
CC1OC(OC2C(CO)OC(OCC3OC(OC(=O)C45CCC(C)(C)CC4C4=CCC6C7(C)CCC(OC8OC(C(=O)O)C(O)C(OC9OC(CO)C(O)C(O)C9O)C8O)C(C)(C)C7CCC6(C)C4(C)CC5)C(O)C(O)C3O)C(O)C2O)C(O)C(O)C1O (stereo not given),"activity change, negative = viability loss",[1],0.172% [at 9.23 µM]
same,"activity change, negative = cell killing",[2],-4.23% [at 9.23 µM]
CC1OC(OC2C(O)C(C(=O)O)OC(OC3CCC4(C)C(CCC5(C)C4C=CC4=C6CC(C)(C)CC(O)C6(C)CCC45C)C3(C)C)C2OC2OCC(O)C(O)C2O)C(O)C(O)C1O (stereo not given),outcome,[1],inactive [at 9.23 µM]
same,outcome,[2],inactive [at 9.23 µM]
